# Measured values from PubChem BioAssay (EPA / NIEHS).
# Several values for one entry are separate records, joined by “and”; a condition that tells them apart may be missing. Identical values can stand only once. More than one record can exist for a structure, and the calls need not agree. Activity calls are given as the source filed them. The calls were made as follows: active = hit-call score of the fitted dose curve at least 0.9, where 1 is the maximum; inactive = score below 0.9.
# Assay: ATG_Oct_MLP_CIS: Attagene CIS-FACTORIAL HepG2 Assay for human Octamer-Binding Transcription Factor (Oct) (AID 2282993)
# Details: HepG2 Attagene cis-factorial Oct reporter, mRNA; actives raise or lower the signal
# Experimental: ATG_CIS is a cell-based, multiplexed-readout assay that uses HepG2, a human liver cell line, with measurements taken at 24 hours after chemical dosing in a 24-well plate.ATG_Oct_MLP_CIS is one of 52 assay component(s) measured or calculated from the ATG_CIS assay. It is designed to make measurements of mRNA induction, a form of inducible reporter, as detected with fluorescence intensity signals by Reverse transcription polymerase chain reaction (RT-PCR) and Capillary electrophoresis technology.Data from the assay component ATG_Oct_MLP_CIS was analyzed into 1 assay endpoint. This assay endpoint, ATG_Oct_MLP_CIS, was analyzed with bidirectional fitting relative to DMSO as the negative control and baseline of activity. Using a type of inducible reporter, measures of mRNA for gain or loss-of-signal activity can be used to understand the reporter gene at the transcription factor-level as they relate to the gene POU2F1. Furthermore, this assay endpoint can be referred to as a primary readout, because this assay has produced multiple assay endpoints where this one serves a reporter gene function. To generalize the intended target to other relatable targets, this assay endpoint is annotated to the dna binding intended target family, where the subfamily is POU domain protein.
# Human liver HepG2 cells are transiently transfected with multiple reporter transcription units (MRTUs) in 6-well plates using FuGene 6 reagent (Roche; 3 ml FuGene/1 mg DNA). The MRTU constructs are regulated by a cis-regulating element (promoter). […] A major difference between the CIS and TRANS system is that in CIS activities of endogenous TFs are measured, whereas the TRANS assay evaluates changes in activities of exogenous, chimeric NR-Gal4 proteins. […] At the end of 24 hour incubation, total RNA was isolated using TriZol reagent (Invitrogen). The isolated RNA is then reverse-transcribed using oligo(dT) primer and Mo-MLV reverse transcriptase (Invitrogen) with DNAse I (Ambion) treatment for 30 min. The one-tenth of the produced cDNA was amplified by PCR using Taq DNA polymerase (Invitrogen) and two reporter sequence-specific primers. The PCR products were fluorescently labeled by primer extension with 6-arboxyfluorescein (6-FAM) 5'-labeled reporter sequence-specific primer (2 min at 95 C, 20 s at 68 C and 10 min at 72 C) and these products were digested with 5U of HpaI (New England Biolabs) for 2h at 37 C. The fragments were purified using Qiaquick PCR columns (Qiagen), analyzed on an ABI 3130xL genetic analyzer (Applied Biosystems) with peak positions identified by using a set of X-rhodamine (ROX)-labeled MapMarker1000 molecular weight standards (BioVentures). The raw capillary electrophoresis data was processed using Attagraph software (Attagene).
SMILES,outcome,AC50
[As]#[In],inactive,
Cc1ccc(N=C=O)cc1N=C=O,inactive,
Clc1ccc(Cl)c(Cl)c1,inactive,
CCC12COCN1COC2,inactive,
c1ccc2c(c1)oc1ccccc12,inactive,
ClC1=C(Cl)[C@]2(Cl)[C@H]3[C@H]([C@@H]4C=C[C@H]3C4)[C@@]1(Cl)C2(Cl)Cl,,25.1 µM (active)
Nc1cc(Cl)cc(C(=O)O)c1Cl,inactive,
C=CCc1ccc2c(c1)OCO2,inactive,
ClC1=C(Cl)C2(Cl)C3C(Cl)C=CC3C1(Cl)C2(Cl)Cl (stereo not given),,149 µM (active)
CCN(CC)CCO,inactive,
Clc1ccc(C(c2ccc(Cl)cc2)C(Cl)Cl)cc1,,49.7 µM (active)
c1ccc(NNc2ccccc2)cc1,inactive,
Nc1ccc(Cc2ccc(N)cc2)cc1,inactive,
OCCOCCO,inactive,
ClCCOCCCl,inactive,
CC(C)(OOC(C)(C)c1ccccc1)c1ccccc1,,59.6 µM (active)
CCNS(=O)(=O)C(F)(F)C(F)(F)C(F)(F)C(F)(F)C(F)(F)C(F)(F)C(F)(F)C(F)(F)F,inactive,96.5 µM (active)
Cc1cccc(N)c1N,,167 µM (active)
COC(=O)Nc1nc2ccccc2[nH]1,inactive,

SMILES,outcome,AC50
Cc1ccc(N)cc1,inactive,
O=P(OCCCl)(OCCCl)OCCCl,inactive,
CCN(CC)N=O,inactive,
c1ccc(N=Nc2ccccc2)cc1,inactive,
CCOC(=O)[C@]1(c2ccccc2)Oc2ccccc2[C@@H]1N,,28.8 µM (active)
CCCCCCCCn1sccc1=O,,15.9 µM (active)
CC(C)(O)c1cnn2c(-c3ccc(F)c(-c4c(F)cccc4C#N)c3)cnc2n1,inactive,
Clc1ccc(C(c2ccc(Cl)cc2)C(Cl)(Cl)Cl)cc1,inactive,
Oc1ccc2ccc3cccc4ccc1c2c34,inactive,
C1=Cc2cccc3cccc1c23,inactive,
C[C@]12C=CC3=C4CCC(=O)C=C4CC[C@H]3[C@@H]1CC[C@@H]2O,inactive,71.1 µM (active) and 13.9 µM (active) and 9.62 µM (active)
OCCCBr,inactive,
Nc1ccc(N=Nc2ccccc2)cc1,,36.2 µM (active)
Nc1ccc(Cl)cc1N,,29.5 µM (active)
Cc1ccc(N)c(N)c1,,42.3 µM (active)
CC(O)CCO (stereo not given),inactive,
Cc1ccc([N+](=O)[O-])cc1,inactive,
CCCSC(=O)N(CCC)CCC,inactive,
CCCCCOC(=O)c1ccccc1C(=O)OCCCCC,,161 µM (active)
